In the library only some 12% were active in any assay of this set; here they are far more common.
HP1b binding inh – inhibitors of HP1-beta chromodomain binding to methylated histone tails; P83916; AlphaScreen HP1-beta / biotin-H3K9me3 peptide binding; Potency, µM (top dose mostly 114 µM), hits mostly inhibitors; hit rate 0.56% among 390,000; AID 540317; further: nearly all actives have a fitted effect of over 70% in size
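Compound inhibition of the preformed complex between 50 nM HP1-beta and 50 nM biotinylated H3K9me3 peptide was read by AlphaScreen. Buffer was PBS pH 7.4 with 0.01% Tween-20. Incubations ran 30 min at room temperature, with 10 ug/mL donor/acceptor beads.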
JMJD2A Tudor inh – blocks the human JMJD2A Tudor domain; AlphaScreen JMJD2A-Tudor / H3K4me3 peptide binding; Potency, µM (top dose mostly 114 µM), usual class: inhibitors; hit rate 4.4% among 390,000; further: nearly all actives have a fitted effect of over 50% in size
Target sequence (O75164 whole entry, looked up, the tested form may be a part): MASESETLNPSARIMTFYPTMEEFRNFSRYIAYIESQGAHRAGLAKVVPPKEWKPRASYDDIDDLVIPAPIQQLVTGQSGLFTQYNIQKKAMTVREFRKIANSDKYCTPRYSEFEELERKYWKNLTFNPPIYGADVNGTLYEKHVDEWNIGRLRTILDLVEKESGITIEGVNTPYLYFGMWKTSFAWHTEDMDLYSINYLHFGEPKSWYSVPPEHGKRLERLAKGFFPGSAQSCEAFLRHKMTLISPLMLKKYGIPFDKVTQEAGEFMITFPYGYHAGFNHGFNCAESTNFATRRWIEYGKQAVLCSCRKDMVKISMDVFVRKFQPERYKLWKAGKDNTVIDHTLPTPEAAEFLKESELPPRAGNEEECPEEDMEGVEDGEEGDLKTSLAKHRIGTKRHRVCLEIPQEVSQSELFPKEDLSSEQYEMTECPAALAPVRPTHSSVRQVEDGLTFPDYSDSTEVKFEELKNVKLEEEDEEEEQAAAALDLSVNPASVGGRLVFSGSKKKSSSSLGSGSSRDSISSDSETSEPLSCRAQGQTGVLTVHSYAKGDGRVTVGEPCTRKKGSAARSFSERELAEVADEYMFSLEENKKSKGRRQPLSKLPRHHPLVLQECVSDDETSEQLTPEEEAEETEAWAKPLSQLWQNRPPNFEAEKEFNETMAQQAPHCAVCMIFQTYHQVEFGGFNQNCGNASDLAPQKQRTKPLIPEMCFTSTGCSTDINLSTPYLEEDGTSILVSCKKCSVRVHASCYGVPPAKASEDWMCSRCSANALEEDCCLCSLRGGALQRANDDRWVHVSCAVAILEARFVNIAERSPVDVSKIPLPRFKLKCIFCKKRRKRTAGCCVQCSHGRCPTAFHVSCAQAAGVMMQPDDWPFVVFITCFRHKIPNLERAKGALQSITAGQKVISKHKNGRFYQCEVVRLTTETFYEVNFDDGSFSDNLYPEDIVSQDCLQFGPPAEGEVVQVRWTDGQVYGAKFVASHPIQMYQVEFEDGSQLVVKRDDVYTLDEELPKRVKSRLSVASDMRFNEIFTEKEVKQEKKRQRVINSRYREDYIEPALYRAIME
Sfp PPTase inh – inhibitors of Bacillus subtilis Sfp phosphopantetheinyl transferase; Biochemical Sfp PPTase activity, qHTS; Potency, µM, actives largely listed as inhibitors; hit rate 3.5% among 310,000;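 further: the enzyme is Sfp with the accession as filed and its product quenches rhodamine fluorescence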
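Fluorescence-quenching assay with 15 nM Sfp, 5 uM rhodamine-CoA and 12.5 uM BHQ-2-labelled ybbR peptide in pH 7.6 Hepes/MgCl2 buffer. Enzyme was pre-incubated with compound for 15 min at room temperature. Rate was taken from the 30-min fluorescence change (525/598 nm).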
TDP1 block – blocks human tyrosyl-DNA phosphodiesterase 1. Potency, µM (series often up to 130 µM), most hits filed as inhibitors. Q9NUW8. hit rate 0.28% among 350,000. recombinant TDP1, AlphaScreen DNA substrate cleavage; further: nearly all actives have a fitted effect of over 40% in size
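Recombinant human Tdp1 (E. coli-expressed, 1 nM final) preincubated with compounds 15 min at room temperature, then 5'-biotin/3'-phosphotyrosine-FITC DNA substrate (15 nM final) added for 5 min. AlphaScreen beads (10 ug/ml final) added 10 min; cleavage lowers signal.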
BAZ2B block – BAZ2B (human) inhibition; hit rate 4.4% among 360,000; Potency, µM (doses to about 114 µM), usual class: inhibitors; AlphaScreen BAZ2B-H3K14Ac peptide displacement; Q9UIF8; further: nearly all actives have a fitted effect of over 60% in size
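BAZ2B 50 nM plus b-H3(5-23)K14Ac 50 nM, PBS pH 7.4/0.01% Tween-20, 30 min RT; compound added (max 110 uM), 30 min RT; streptavidin donor/Ni-chelate acceptor beads 10 ug/mL final, 20 min dark; AlphaScreen read.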
G9a inh-1 – inhibitors of human histone lysine methyltransferase G9a. hit rate 8.8% among 350,000. G9a H3K9 monomethylation, AlphaScreen, 2 h. AID 504332. Potency, µM (titrated, usually from 102 µM), most hits filed as inhibitors; further: nearly all actives have a fitted effect of over 75% in size
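Step 1: enzyme (final 20 nM) with compound, 15 min RT. Step 2: substrate peptide 500 nM and SAM 20 uM, 2 h RT. Step 3: anti-H3K9me1 antibody and AlphaScreen beads, 10 min, then plate read.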
G9a inh-2 – inhibits human G9a histone lysine methyltransferase, hit confirmation; AID 588344; Potency, µM, most hits filed as inhibitors; G9a H3K9 monomethylation, AlphaScreen, 2 h; hit rate 89% among 370; shares compounds with JMJD2A Tudor inh; further: nearly all actives have a fitted effect of over 65% in size
RGS4 confirm – inhibits human RGS4, hit validation; shares compounds with JMJD2A Tudor inh; AID 602388; Potency, µM, hits mostly inhibitors; hit rate 80% among 25; RGS4 GAP activity, Transcreener GDP fluorescence polarization
A number is an active result; n = inactive; u = inconclusive; x = no result shown; [ ] = dose if it differs, or a comment. The call rests on the fitted dose curve; in most records, active means well fitted curve in the direction sought with a large enough effect; inconclusive means small, poorly fitted or top-dose-only effect, or another doubt; inactive means no such curve, though single readings can be large; an effect the other way counts as inactive or inconclusive.

SMILES | HP1b binding inh | JMJD2A Tudor inh | Sfp PPTase inh | TDP1 block | BAZ2B block | G9a inh-1 | G9a inh-2 | others
COC(=O)c1cc2c(ccn2-c2ccc(F)cc2)n1Cc1cccc(OC)c1 | n | u | n | n | n | n | x
COc1cccc(-c2cncnc2NCc2cccnc2)c1 | x | x | u | x | x | n[0.501 µM] | x | RGS4 confirm=30
CCOC(=O)C1CCCN(CC(=O)NC2CC2)C1 (stereo not drawn) | 18µM | 5µM | n | n | 32µM | 1.6µM | 45
Cc1ccccc1OCc1ccc(-c2nc(C#N)c(N3CCN(c4ccccc4)CC3)o2)o1 | n | n | x | n | u | u | u
CCN(c1ccc(NC(=O)COC(=O)c2ccc(S(=O)(=O)N3CCCC3)cc2)cc1)C(C)C | n | n | n | n | n | u | 2.2
COC(=O)c1ccccc1NC(=O)CSc1nc2sc3c(c2c(=O)[nH]1)CCCC3 | u | 56µM | x | n | u | u | 4.1
COCCn1nnnc1C(c1ccc(O)c(OC)c1)N1CCc2ccccc2C1 (stereo not drawn) | u | u | 14µM | n | u | u | 0.71
CCOC(=O)N1CCc2c(sc(NCc3sccc3C)c2C(=O)Nc2cc(OC)ccc2OC)C1 | u | 11µM | x | n | u | 2.8µM | 5.8
CC(C)(C)C1=Nn2c(nnc2-c2ccccn2)SC1 | u | 7.9µM | 56µM | n | 20µM | u | 1.8
CCOc1ccc(NC(=O)c2c(NCc3cccnc3)sc3c2CCC(C)C3)cc1 (stereo not drawn) | n | 16µM | x | n | u | 2.2µM | 1.3
CCn1c(C(C)NC(C)=O)nc2ccccc21 (stereo not drawn) | n | n | n | n | n | n | x
CCC(Sc1nnnn1C)C(=O)Nc1ccc(C(C)=O)cc1 (stereo not drawn) | n | n | n | n | u | u | 11
COc1ccc(NC(C)c2cc(Cl)ccc2O)cc1 (stereo not drawn) | 71µM | n[11.4 µM] | n | n | 32µM | u | u
CN(C)c1ccc(C(=O)N2CCCC2)cc1 | n | n | n | n | x | n | x
CN(C)/C=N/c1sc2c(c1C#N)CCC2 | n | n | n | n | n | n | x
Cc1ccc(-c2nc3cccc(C)n3c2Nc2ccc(F)cc2)o1 | u | 56µM | x | n | x | x | x | RGS4 confirm=19
COc1cc(OC)c(C(=O)CCCN2CCCC2)c(OC)c1 | n | n | n | n | n | u | 9.6
Cc1cccc(/C=N/NC(=O)C[n+]2ccccc2)c1 | n | n | x | n | n | n[0.501 µM] | x
Fc1cccc(Cl)c1CNc1ccc(N2CCCC2)cc1 | 25µM | 20µM | u | n | 13µM | 1.8µM | 5.6
CCCCCCCC/C=C/CCCCCCCCOP(=O)([O-])OCC[N+](C)(C)C | x | x | n | n | x | n[2.33 µM] | x
COC(=O)C(CCSC)Nc1ncnc2onc(-c3ccc(F)cc3)c12 (stereo not drawn) | n | n | x | n | n | n | x
Oc1ccc2ccccc2c1CN1CCOCC1 | u | u | n | n | n | 0.35µM | 0.8
O=C1C2C3C=CC(CO)(O3)C2C(=O)N1c1ccccc1-c1ccccc1 (stereo not drawn) | u | 18µM | 1.1µM | n | n | 0.32µM | 0.22
CCOC(=O)N1CCc2c(sc(NCc3ccc(OC)c(Br)c3)c2C(=O)Nc2cc(OC)ccc2OC)C1 | u | u | x | n | n | 1.6µM | 1.8
COC(=O)[C@@]1(Cc2ccc(F)cc2)[C@H]2c3cc(C(=O)N4CCCC4)n(Cc4cccc5ccccc45)c3C[C@H]2CN1C(=O)c1ccccc1 | x | x | n | n | x | x | x
SMILES | HP1b binding inh | JMJD2A Tudor inh | Sfp PPTase inh | TDP1 block | BAZ2B block | G9a inh-1 | G9a inh-2 | others
COC(=O)c1c(NC(=O)COC(=O)CNC(=O)c2ccco2)sc(C)c1C | n | n | n | n | n | n | x
O=C(COc1ccccc1F)Nc1nnc(S(=O)(=O)N2CCCCCC2)s1 | n | n | x | n | n | n | x
COCCn1nnnc1C(c1cccs1)N1CCN(c2nc3ccccc3s2)CC1 (stereo not drawn) | n | n | n | n | n | n[12.7 µM] | x
O=C(c1ccccc1)N1CCc2ccccc21 | n | n | n | n | n | n[12.7 µM] | x
CCc1ccccc1N(C)C(=O)Cn1cnc2sc(C)c(S(=O)(=O)N3CCC(C)CC3)c2c1=O | n | n | x | n | n | n | x
COc1cccc(-n2c(=O)c3c(C)c(C(=O)N(C)C)sc3n(CC(=O)Nc3ccc(C)cc3Cl)c2=O)c1 | n | n | x | n | n | n | x
COc1ccccc1N(CC(=O)Nc1ccccc1C(=O)N1CCOCC1)S(C)(=O)=O | n | n | n | n | n | n | x
CC(C)c1ccc(S(=O)(=O)N2CCN(CCC(=O)Nc3ccc(N(C)C)cc3)CC2)cc1 | u | 35µM | n | n | 22µM | 1µM | 2
CCNCCC(CCC(C)C)c1ccc2c(c1)OCO2 (stereo not drawn) | n | u | u | n | 79µM | 1.6µM | 11

Bioassay records: PubChem BioAssay, National Center for Advancing Translational Sciences (NCATS)
